Source: PubChem BioAssay AID1159580 (chemical genetic matrix, 2015)
The whole screen tested about 5,500 compounds, of which about 2,000 (36%) were called active. Another 18% or so got no clear call; they are omitted. No stated cut-off is given here; in the data, active means normalized growth mostly below about 0.91 (no sharp cut-off); inconclusive means no clear call, values can overlap the other calls; inactive means mostly above about 0.92. Some of the results follow.

Assay: chemical genetic growth profiling, strain panel (AID 1159580);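 further: tested at 20 µM; growth read once vehicle control cultures reached saturation at 30 °C; 1 = growth at the plate median or of vehicle wells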
Conditions: S. cerevisiae deletion strains, growth OD

Measured: normalized growth

CN1CC(=O)N2[C@H](c3ccc4c(c3)OCO4)c3[nH]c4ccccc4c3C[C@@H]2C1=O
inactive: locus YHR030C, strain SLT2, stronger effect = lower value 0.966 | locus YHR079C, strain IRE1, stronger effect = lower value 0.947 | locus YJL095W, strain BCK1, stronger effect = lower value 0.964 | locus YJR066W, strain TOR1, stronger effect = lower value 0.913 | locus YLR113W, strain HOG1, stronger effect = lower value 0.968 | locus YNL183C, strain NPR1, stronger effect = lower value 0.918 | locus YOR231W, strain MKK1, stronger effect = lower value 0.975 | locus YPL256C, strain CLN2, stronger effect = lower value 0.946
